From PubChem BioAssay come the findings set out here.

Experiment [1] concerns PRMT1 (protein arginine N-methyltransferase 1). Kind of experiment: PRMT1 binders on small-molecule microarrays, primary screen, biochemical, small-molecule microarray, 635 nm fluorescence (AID 1088).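 Also: binding of Prmt1 protein to compounds spotted on small-molecule microarray slides.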 To be noted: small-molecule microarray binding, higher = more signal.
Experiment [2] in a line: yeast growth modulation, basal conditions, primary screen, YJM789 clinical isolate, OD600, 24 h (AID 1089).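 Also: growth of clinical yeast isolate S. cerevisiae YJM 789 seeded 1000 cells per well; test concentration not given here.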 To be noted: S. cerevisiae YJM789 growth, higher = more signal, called active from +8 up or from −8 down.
The nature of experiment [3]: fission yeast growth modulation, primary screen, strain 972, OD600, 24 h, no modulator (AID 1090).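 Also: basal condition with compound alone and no growth modifier present; test concentration not given here.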 To be noted: S. pombe 972 growth, higher = more signal, called active from +8 up or from −8 down.
Experiment [4] in a line: S. cerevisiae growth modulation with rapamycin, primary screen, strain BY4716, OD600, 96 h (AID 1091). Also: test concentration not given here. To be noted: higher = more signal, called active from +8 up or from −8 down.
Experiment [5] deals with Torsin-1A-interacting protein 2 (Homo sapiens) (UniProt Q8NFQ8). Kind of experiment: LULL1 binders on small-molecule microarray, primary screen, cell lysate, human LULL1 lysate, 635/667 nm fluorescence (AID 1092).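 Also: probe is lysate of COS7 cells overexpressing human LULL1; score merges per-feature 667 nm fluorescence with signal-to-noise.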 To be noted: hLULL1 lysate binding, 635 nm fluorescence, higher = more signal.
Torsin-1A-interacting protein 2 (Homo sapiens), sequence (Q8NFQ8 whole entry, looked up): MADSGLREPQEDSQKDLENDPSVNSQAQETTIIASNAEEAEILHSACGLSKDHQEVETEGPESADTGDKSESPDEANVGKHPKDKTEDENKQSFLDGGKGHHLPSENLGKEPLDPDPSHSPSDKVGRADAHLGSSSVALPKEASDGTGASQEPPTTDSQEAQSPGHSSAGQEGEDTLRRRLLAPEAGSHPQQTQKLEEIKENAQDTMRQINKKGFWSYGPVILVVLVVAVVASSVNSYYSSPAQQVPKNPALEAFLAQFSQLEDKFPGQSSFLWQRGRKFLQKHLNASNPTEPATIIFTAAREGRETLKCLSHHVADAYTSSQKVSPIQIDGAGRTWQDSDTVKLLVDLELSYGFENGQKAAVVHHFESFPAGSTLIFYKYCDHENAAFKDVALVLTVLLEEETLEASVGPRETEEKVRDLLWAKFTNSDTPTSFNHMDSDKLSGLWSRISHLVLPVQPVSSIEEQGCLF
Experiment [6] is described as follows: E. coli growth modulation, two-sided OD650, primary screen, E. coli filamentation project, strain DRC41, 24 h (AID 1093).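 Also: MC1000 strain lacking acrAB efflux and sulA so SOS filamentation is blocked; test concentration not given here.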 The settings on record: OD650, 24 h, higher = more signal, called active from +8 up or from −8 down.
The nature of experiment [7]: small-molecule microarray binders of probe aLefty2, primary screen, biochemical, biotinylated probe, 635/667 nm fluorescence (AID 1094).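 Also: score merges spot fluorescence near 667 nm with spot signal-to-noise ratio.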 To be noted: higher = more signal.
The test system of experiment [8] is Noggin (protein binding on small-molecule microarray). Nature of the experiment: Noggin binders on small-molecule microarray, primary screen, biochemical, 635/667 nm fluorescence (AID 1095).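 Also: score merges 667 nm feature fluorescence with signal to noise over triplicate slides.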 The settings on record: 635 nm fluorescence, higher = more signal.
Experiment [9] has as its target Neurogenic locus notch homolog protein 3 (Homo sapiens) (UniProt Q9UM47). Nature of the experiment: NOTCH3 binders on small-molecule microarray, primary screen, biochemical, 635/667 nm fluorescence (AID 1096). To be noted: NOTCH3 binding, 635 nm fluorescence, higher = more signal.
The nature of experiment [10]: small-molecule microarray binders of probe aEGFR, primary screen, biochemical, biotinylated probe, 635/667 nm fluorescence (AID 1097).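 Also: probe is a biotinylated anti-EGFR antibody binding compounds printed on slides; score combines fluorescence near 667 nm and signal to noise of each spot.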 To be noted: higher = more signal.

Each structure is given as a SMILES string. The source made the active and inactive calls.

Neurogenic locus notch homolog protein 3 (Homo sapiens), sequence (Q9UM47 whole entry, looked up): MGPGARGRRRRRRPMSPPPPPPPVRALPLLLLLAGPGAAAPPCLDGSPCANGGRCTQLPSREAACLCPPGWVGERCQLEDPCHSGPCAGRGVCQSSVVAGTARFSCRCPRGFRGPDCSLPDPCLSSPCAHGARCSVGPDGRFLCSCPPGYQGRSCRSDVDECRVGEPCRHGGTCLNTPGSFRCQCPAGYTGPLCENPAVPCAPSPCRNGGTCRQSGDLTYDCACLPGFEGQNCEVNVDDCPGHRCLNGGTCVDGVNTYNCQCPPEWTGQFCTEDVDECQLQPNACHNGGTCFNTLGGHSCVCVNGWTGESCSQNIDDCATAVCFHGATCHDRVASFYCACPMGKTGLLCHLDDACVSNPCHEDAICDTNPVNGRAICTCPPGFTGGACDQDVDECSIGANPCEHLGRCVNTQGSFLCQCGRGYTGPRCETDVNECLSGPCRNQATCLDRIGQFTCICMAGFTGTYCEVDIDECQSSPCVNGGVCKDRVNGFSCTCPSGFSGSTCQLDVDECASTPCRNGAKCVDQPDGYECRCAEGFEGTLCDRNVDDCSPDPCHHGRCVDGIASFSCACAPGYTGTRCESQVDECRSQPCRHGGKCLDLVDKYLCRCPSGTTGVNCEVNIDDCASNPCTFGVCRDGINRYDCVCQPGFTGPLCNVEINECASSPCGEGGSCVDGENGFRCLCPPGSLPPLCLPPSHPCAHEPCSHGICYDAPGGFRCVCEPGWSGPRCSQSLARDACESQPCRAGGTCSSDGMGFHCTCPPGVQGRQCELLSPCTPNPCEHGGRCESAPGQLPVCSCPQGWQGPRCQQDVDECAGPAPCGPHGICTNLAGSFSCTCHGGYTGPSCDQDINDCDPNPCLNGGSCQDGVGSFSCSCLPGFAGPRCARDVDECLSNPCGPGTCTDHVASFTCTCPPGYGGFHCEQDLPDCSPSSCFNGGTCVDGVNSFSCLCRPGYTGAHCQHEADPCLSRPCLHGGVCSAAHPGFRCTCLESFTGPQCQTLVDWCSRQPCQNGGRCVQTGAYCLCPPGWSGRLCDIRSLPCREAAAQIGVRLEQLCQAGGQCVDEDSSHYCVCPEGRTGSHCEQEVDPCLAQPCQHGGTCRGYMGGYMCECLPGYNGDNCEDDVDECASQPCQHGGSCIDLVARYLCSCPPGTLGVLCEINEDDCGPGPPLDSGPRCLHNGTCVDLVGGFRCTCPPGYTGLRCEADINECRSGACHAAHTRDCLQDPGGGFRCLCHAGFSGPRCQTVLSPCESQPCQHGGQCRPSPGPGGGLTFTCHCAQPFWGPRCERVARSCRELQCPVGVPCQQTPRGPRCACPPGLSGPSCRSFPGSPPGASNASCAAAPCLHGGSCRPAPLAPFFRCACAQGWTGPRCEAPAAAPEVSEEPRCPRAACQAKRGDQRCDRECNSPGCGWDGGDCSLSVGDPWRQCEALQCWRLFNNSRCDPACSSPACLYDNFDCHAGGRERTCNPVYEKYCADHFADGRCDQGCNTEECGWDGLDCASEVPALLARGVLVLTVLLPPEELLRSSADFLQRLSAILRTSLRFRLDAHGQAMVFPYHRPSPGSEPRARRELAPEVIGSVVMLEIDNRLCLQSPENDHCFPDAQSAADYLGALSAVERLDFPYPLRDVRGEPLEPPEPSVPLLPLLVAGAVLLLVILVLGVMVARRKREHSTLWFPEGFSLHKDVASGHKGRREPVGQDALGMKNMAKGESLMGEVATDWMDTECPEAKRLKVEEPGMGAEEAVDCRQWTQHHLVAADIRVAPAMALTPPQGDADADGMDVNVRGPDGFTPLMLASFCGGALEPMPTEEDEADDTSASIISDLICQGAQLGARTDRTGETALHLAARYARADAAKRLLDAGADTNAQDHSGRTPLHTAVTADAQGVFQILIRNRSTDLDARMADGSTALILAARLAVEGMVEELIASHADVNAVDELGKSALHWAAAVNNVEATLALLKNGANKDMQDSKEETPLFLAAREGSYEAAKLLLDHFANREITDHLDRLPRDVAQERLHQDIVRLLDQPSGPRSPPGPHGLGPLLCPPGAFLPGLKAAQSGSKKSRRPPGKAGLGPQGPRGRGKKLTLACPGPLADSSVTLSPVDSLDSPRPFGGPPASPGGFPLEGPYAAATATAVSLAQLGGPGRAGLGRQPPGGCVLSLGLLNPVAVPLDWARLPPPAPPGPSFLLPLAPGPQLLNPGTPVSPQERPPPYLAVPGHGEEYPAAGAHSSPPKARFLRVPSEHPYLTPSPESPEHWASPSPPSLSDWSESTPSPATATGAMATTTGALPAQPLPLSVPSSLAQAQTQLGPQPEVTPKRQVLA

As to `[N-]=[N+]=Nc1ccccc1C[C@]1(C(=O)N2CCOCC2)COC(c2ccc(OCCCO)cc2)=N1`, the composite z-score in experiment [1] was 1.56; in experiment [5], 3.51; in experiment [7] it was 0.0446; in [8], 0.182; in experiment [9], 1.06; in experiment [10], 0.0308. In addition, the z-score in experiment [2] is -2.05 (inactive); in [3], -5.79 (inactive); in [4] it was -2.08 (inactive); in [6], 1.91 (inactive).

For the compound `COCCOC(=O)N1C(=O)[C@@]2(c3cc(C#CC4(O)CCCCCC4)ccc31)[C@H](c1ccc(O)cc1)N1[C@H](c3ccccc3)[C@H](c3ccccc3)OC(=O)[C@H]1[C@@H]2C(=O)N1CCN(c2ncccn2)CC1`, the composite z-score in [1] is 1.55; in experiment [5] it was 2.57; in experiment [7] it was -0.0282; in experiment [8], 0.0969; in [9] it was 0.987; in experiment [10], -0.0234. For the same compound, the z-score in experiment [2] was 0.12 (inactive); in experiment [3], -0.247 (inactive); in experiment [4], 1.07 (inactive); in [6], -0.321 (inactive).

In the case of `CC(CO)N1C(=O)[C@@H]2[C@H]3C(=O)OCC=C[C@H]3OC23C=CCN(Cn2nnc4ccccc42)C(=O)[C@@H]13` (stereo not given in full), the composite z-score in experiment [1] was -0.533; in experiment [5], -0.444; in experiment [7], -0.185; in experiment [8], -0.746; in [9] it was -0.652; in experiment [10], -0.292. Besides, the z-score in experiment [2] was -0.596 (inactive); in experiment [3], -0.225 (inactive); in experiment [4] it was -0.473 (inactive); in experiment [6], -0.333 (inactive).

Regarding `COC(=O)C1=CC(CCCO)=CC(c2ccc(CN3CCCC3)cc2)N(Cc2cccc(OC(F)(F)F)c2)C=C1C(=O)OC` (stereo not given), the composite z-score in [1] is 1.44; in experiment [5], 3.31; in experiment [7] it was 0.373; in experiment [8], -0.116; in [9], 0.888; in experiment [10], -0.0418. Also, the z-score in [2] is -1.22 (inactive); in experiment [3], -9.89 (active); in experiment [4], -1.11 (inactive); in experiment [6], -2.59 (inactive).

Turning to `N[C@@H](Cc1ccccc1)C(=O)NCc1cn(Cc2ccccc2)nn1`, the composite z-score in [1] is 0.05; in experiment [5], -0.183; in experiment [7], 0.0582; in experiment [8], 0.465; in experiment [9], -0.005; in experiment [10] it was 0.0282. In addition, the z-score in experiment [2] was 0.246 (inactive); in [3], -0.572 (inactive); in experiment [4] it was -1.05 (inactive); in [6], 0.78 (inactive).

As for `CCOC(=O)C[C@H]1[C@H](OC(=O)c2ccc(C(=O)c3ccccc3)cc2)[C@@H](NC(=O)C2CCCCC2)c2cc(OCCCO)ccc2N1C(=O)c1ccc2ccccc2n1`, the composite z-score in experiment [1] was 1.34; in experiment [5], 2.01; in experiment [7], -0.02; in experiment [8] it was 0.887; in experiment [9] it was 1.13; in experiment [10] it was 0.0213. Further, the z-score in experiment [2] is -0.882 (inactive); in experiment [3], 0.708 (inactive); in [4], 0.276 (inactive); in experiment [6], 1.25 (inactive).

In the case of `CN(C)C(=O)[C@@]1(Cc2ccccc2CN=[N+]=[N-])N=C(c2ccc(OCCCO)cc2)O[C@H]1c1ccccc1N=[N+]=[N-]`, the composite z-score amounted to 1.43 in experiment [1]; 3.37 in [5]; 0.445 in experiment [7]; 0.452 in [8]; 1.14 in [9]; 0.242 in experiment [10]. The z-score in experiment [2] was -0.415 (inactive); in experiment [3], 0.417 (inactive); in experiment [4] it was 5.36 (inactive); in experiment [6], 0.151 (inactive).

For the compound `COCCOC(=O)N1C(=O)[C@@]2(c3cc(C#CCNC(N)=O)ccc31)[C@H](C(N)=O)[C@H]1C(=O)O[C@H](c3ccccc3)[C@H](c3ccccc3)N1[C@@H]2c1ccccc1OCCO`, the composite z-score in experiment [1] is 1.47; in experiment [5], 2.07; in experiment [7], 0.0389; in [8], 0.506; in experiment [9], 1.08; in experiment [10], -0.071. The z-score is 1 (inactive) in experiment [2], 0.346 (inactive) in experiment [3], 1.91 (inactive) in [4] and -0.658 (inactive) in experiment [6].

Regarding `[N-]=[N+]=Nc1ccccc1C[C@]1(C(=O)O)COC(c2ccc(OCCCO)cc2)=N1`, the composite z-score in experiment [1] is -0.767; in experiment [5] it was 1.66; in experiment [7], -0.195; in experiment [8] it was -0.476; in [9], -0.609; in experiment [10], -0.0079. The z-score is -0.458 (inactive) in [2], -0.88 (inactive) in experiment [3], 0.559 (inactive) in experiment [4] and -0.408 (inactive) in [6].

Take `CCOC(=O)C=Cc1cccc(C)c1O`: the composite z-score in experiment [1] was 0.23; in experiment [5], 0.236; in experiment [7], -0.166; in experiment [8] it was -0.452; in experiment [9], -0.0138; in [10], -0.099. The z-score was -19.8 (active) in experiment [2], -11.5 (active) in [3], -2.54 (inactive) in [4] and 0.666 (inactive) in experiment [6].

In the case of `CCCN1C(=O)[C@]2(Cc3ccccc31)N=C(c1ccc(OCCCO)cc1)O[C@@H]2c1ccccc1`, the composite z-score is 1.55 in [1]; 2.74 in experiment [5]; -0.0391 in experiment [7]; 1.66 in experiment [8]; 1.03 in experiment [9]; -0.139 in experiment [10]. Further, the z-score in experiment [2] is -1.49 (inactive); in [3] it was -2.93 (inactive); in experiment [4], 1.44 (inactive); in [6], -0.0411 (inactive).

Turning to `N#Cc1ccc(NN2C(C(O)c3ccc(Br)cc3)C=CC3C(=O)N(c4ccccc4)C(=O)C32)cc1` (stereo not given), the composite z-score in experiment [1] is 0.751; in experiment [5] it was 2.99; in experiment [7], 0.145; in [8], -0.146; in [9] it was 1.01; in [10] it was 0.233. In addition, the z-score in experiment [2] is -1.16 (inactive); in experiment [3] it was -0.605 (inactive); in experiment [4], 0.297 (inactive); in [6] it was -1 (inactive).

Consider `Cc1cc(C)c(C(O)C2C=CC3C(=O)N(c4ccccc4)C(=O)C3N2Nc2ccccc2F)c(C)c1` (stereo not given), for which the composite z-score in experiment [1] is -0.0446; in experiment [5] it was 1.89; in experiment [7], 0.0216; in experiment [8] it was -0.73; in experiment [9], -0.0072; in experiment [10], 0.779. Further, the z-score in experiment [2] was 1.37 (inactive); in experiment [3] it was 1.11 (inactive); in [4], 1.77 (inactive); in experiment [6] it was -1.31 (inactive).
